High-throughput results as filed in PubChem BioAssay.
TRHR PAM: allosteric enhancers of human TRH receptor. enhancement, % at 2 µM. AID 493056. 0.66% of 360,000 active. TRHR cells, fluo-8 calcium fluorescence, EC20 TRH enhancement; in the data active means enhancement above about 30%; further: 0% is about no effect
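TRHR-expressing cells loaded with fluo-8 calcium dye were read kinetically (ex 480/em 530) during compound addition, then stimulated with an EC20 of TRH (10 nM final). Enhancement of the Gq-mediated intracellular calcium response was scored.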
TRHR ag: TRH receptor (human) agonism; TRHR cells, calcium flux fluo-8, FDSS agonist mode; 0.18% of 360,000 active; activation, % at 2 µM; further: 0% is about no effect
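TRHR-expressing cells, plated overnight in medium with 10% serum, were loaded with fluo-8 calcium dye at room temperature. After a 10 s baseline, library compound was pin-added and calcium release was recorded kinetically (ex 480/em 530) as agonist response.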
D1 potentiator: potentiators of human D1 dopamine receptor; P21728; HEK293 TREx D1 cells, calcium flux, dopamine EC20 potentiation; potentiation, % at 10 µM; 0.036% of 360,000 active; in the data active means potentiation above about 30%; further: 0% is about no effect
Target sequence (P21728 whole entry, looked up): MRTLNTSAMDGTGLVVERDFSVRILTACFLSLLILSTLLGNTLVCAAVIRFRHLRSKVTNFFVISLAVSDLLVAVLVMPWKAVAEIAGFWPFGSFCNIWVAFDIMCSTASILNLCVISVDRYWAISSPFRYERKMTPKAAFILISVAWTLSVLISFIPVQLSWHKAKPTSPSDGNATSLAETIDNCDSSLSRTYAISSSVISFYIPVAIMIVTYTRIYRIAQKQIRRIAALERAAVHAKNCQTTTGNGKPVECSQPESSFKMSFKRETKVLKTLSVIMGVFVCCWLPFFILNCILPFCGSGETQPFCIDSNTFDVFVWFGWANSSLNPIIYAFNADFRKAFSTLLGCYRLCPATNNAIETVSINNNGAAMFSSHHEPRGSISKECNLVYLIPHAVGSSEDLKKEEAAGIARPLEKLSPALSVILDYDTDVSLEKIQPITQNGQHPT
D1 antag: human D1 dopamine receptor antagonism | P21728 | HEK293 TREx D1 cells, calcium flux, dopamine EC80; active compounds read low | activity change, negative = inhibition, % at 10 µM | 3.2% of 360,000 active | AID 504652; in the data active means activity change below about -30%; further: on the % scale 0 is the no-effect control and ±100 the full control effect
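Using tetracycline-induced force-coupled D1 Hek293 cells and a calcium dye, signals were followed for 180 s after compound, then for 180 s after EC80 dopamine, to detect inhibitors.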
D1 agonist: activates the human D1 dopamine receptor. activation, % at 2 µM. 1% of 360,000 active. P21728. HEK293 T-REx D1 cells, calcium flux, agonist mode; further: 0% is about no effect
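Tetracycline-induced HEK293 TREx D1 cells, force-coupled to calcium signalling, were dye-loaded with a no-wash calcium kit. Compound was pin-added after a 10 s baseline. Fluorescence was read kinetically at 1 cycle/s for 180 s, with calcium rises flagged as agonism.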
* = called active by the depositor; / = no result given. Compounds with a hit are over-represented: about 4.7% of the library has one in this group of screens. Unless noted, no stated cut-off is given here; in the data, active means activation above about 30%; inactive means the rest.

SMILES	TRHR PAM	TRHR ag	D1 potentiator	D1 antag	D1 agonist
CC(NC(=O)CN1C(=O)NC2(CCCC2)C1=O)c1ccc2ccccc2c1 (stereo not given)	11.5	0.0	-11.2	19.9	-0.7
Cc1ccc(OCC(=O)Nc2ccc(S(=O)(=O)N(C)C3CCN(C)CC3)cc2)c(C)c1	-2.4	0.6	-11.4	-24.0	19.7
COc1ccc(C)cc1N(CC(=O)NCCSCc1ccco1)S(=O)(=O)c1ccc(C)cc1	33.3*	-0.3	-4.0	-8.1	25.5
CCOc1ccc(S(=O)(=O)Nc2nc3ccccc3nc2-n2ccc(=NC(=O)c3cccs3)cc2)cc1	1.8	16.9	-8.1	-32.6*	72.3*
COc1cccc(N2CC(NC(=O)c3cc(Cl)ccc3OC)CC2=O)c1 (stereo not given)	-1.8	0.1	-2.6	/	-0.6
Cc1ccc(S(=O)(=O)N2CCOCC2)cc1NC(=O)COC(=O)c1cc(=O)[nH]c2ccccc12	-16.2	0.3	-4.0	-41.3*	25.2
O=C(c1n[nH]c2ccccc12)N1CCN(S(=O)(=O)c2ccccc2)CC1	4.2	0.9	-3.0	1.1	5.3
CCOC(=O)c1ccc(NC(=O)NCc2ccccc2)cc1	-9.9	-0.2	-5.8	-9.1	6.6
CCOC(=O)/C=C1\NC(C)(C)Cc2cc(OC)c(O)cc21	1.5	-1.3	-2.3	-8.8	2.9
CCN(CC)c1ccc2cc(/C(N)=N/NC(=O)c3cccs3)c(=O)oc2c1	-3.7	25.2	3.2	-10.7	30.4*
Cc1ccccc1OCC(=O)Nc1ccc(C(=O)OCc2cc(=O)n3ccsc3n2)cc1	4.9	-1.5	-0.5	0.2	3.3
Cc1cc(NC(=O)CSCC(=O)N(C)Cc2cccc(Cl)c2)no1	-2.2	-0.3	-10.6	-18.3	3.2
O=C(Nc1nc2ccccc2s1)c1cccc(S(=O)(=O)N2CCc3ccccc32)c1	10.7	0.4	-2.2	-25.4	4.0
Cc1cc2oc(C(=O)Nc3ccc(S(N)(=O)=O)cc3)c(C)c2cc1Cl	-2.1	2.2	8.2	3.1	1.5
CN(c1ccc(C(=O)Nc2ccc(CC#N)cc2)cc1)S(C)(=O)=O	3.0	0.6	-3.2	-34.3*	3.2
O=C(O)c1c(Cl)c(Cl)c(Cl)c(Cl)c1C(=O)N1CCCCCC1	1.8	0.6	-4.0	3.1	2.4
Brc1ccccc1OCCCN1CCCCCC1	8.8	0.6	-8.9	-60.1*	3.7
Cc1nc2ccc(NC(=O)c3sccc3C)cc2s1	-0.2	-1.0	-6.5	-38.9*	1.0
Cc1ccc(C)c(NC(=O)C(c2ccccc2)N2Cc3ccccc3C2=O)c1 (stereo not given)	31.6*	-0.4	7.5	-7.0	5.6
CC1CCN(CCCNC(=O)c2ccc3c(=O)n(Cc4ccc(Cl)cc4)c(=S)[nH]c3c2)CC1	-6.5	0.9	-7.6	0.0	12.2
Cc1ccc(C)c(OCC(=O)Nc2ccc3c(c2)OCO3)c1	10.7	0.4	-5.7	1.3	7.2
CCSc1ncc(Cl)c(C(=O)Nc2c(C(=O)Nc3ccc(Cl)cc3)oc3ccccc23)n1	-3.3	0.0	0.4	2.2	0.1
CC(=O)Nc1cccc(C(=O)OCC(=O)c2ccc(S(=O)(=O)N3CCCCC3)cc2)c1	-8.2	0.0	-3.6	-36.8*	8.3
Cc1ccc(-n2c(C)cc(C=C(C#N)C#N)c2C)cc1	-10.4	-0.4	-4.5	-46.5*	7.2
CCOC(=O)COc1ccc(S(=O)(=O)Nc2ccc3c(c2)OCO3)cc1	-3.4	-1.8	-11.2	2.5	63.1*
SMILES	TRHR PAM	TRHR ag	D1 potentiator	D1 antag	D1 agonist
Nc1nc(NCCO)nc(N2CCCCCC2)c1[N+](=O)[O-]	4.3	0.4	0.9	-1.0	3.4
Cc1cc(C)cc(OCc2nc(-c3cccnc3)no2)c1	-7.6	-0.2	-1.4	-30.4*	2.9
CCN1C(=O)[C@H]2[C@@H](c3ccc(C)cc3)N3C(=O)N(c4ccccc4)C(=O)[C@@]3(CC)[C@H]2C1=O	17.0	0.1	-1.3	1.3	1.9
Cc1ccc(S(=O)(=O)Nc2nc3n(n2)C(c2ccc(Cl)cc2)C=C(c2ccccc2)N3)cc1 (stereo not given)	-3.5	0.2	-0.7	19.3	10.9
O=C(COC(=O)Cc1ccc(F)cc1)NCCc1ccccc1	-0.5	-0.7	-2.8	-4.7	2.2
O=C(NC1CC2CCC(C1)N2Cc1ccccc1)c1ccccc1Br (stereo not given)	5.8	0.6	-9.5	24.8	2.4
